# Experimental data from PubChem BioAssay (Tox21).
# Where “and” joins values, the source holds several entries; their conditions need not be identical. Equal entries are not always repeated. Values without a mark were called inactive. Results filed as inconclusive are left out. Calls of active or inactive are those of the source. Calls follow the shape of the full dose curve.
# Target: Acetylcholinesterase (Homo sapiens) (UniProt P22303)
# Assay: Acetylcholinesterase (AChE) small molecule antagonists: enzyme-based qHTS assay (AID 1347397); also: nearly all actives have a fitted effect of over 55% in size
# Conditions: Potency: AChE enzyme activity inhibition; outcome: AChE enzyme activity inhibition; series mostly up to 115 µM; activity change, negative = inhibition: at the top concentration
# Summary of the method: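 Colorimetric DTNB readout of acetylthiocholine hydrolysis, 10 min at room temperature, after 30 min room-temperature exposure of 50 mU/mL recombinant human enzyme to compound; DMSO vehicle control.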
# % is scaled to controls: 0 for no effect and ±100 for the full control effect; potency is read from the fitted curve at half-maximal effect.
# Chain of Acetylcholinesterase (Homo sapiens) (P22303 whole entry, looked up): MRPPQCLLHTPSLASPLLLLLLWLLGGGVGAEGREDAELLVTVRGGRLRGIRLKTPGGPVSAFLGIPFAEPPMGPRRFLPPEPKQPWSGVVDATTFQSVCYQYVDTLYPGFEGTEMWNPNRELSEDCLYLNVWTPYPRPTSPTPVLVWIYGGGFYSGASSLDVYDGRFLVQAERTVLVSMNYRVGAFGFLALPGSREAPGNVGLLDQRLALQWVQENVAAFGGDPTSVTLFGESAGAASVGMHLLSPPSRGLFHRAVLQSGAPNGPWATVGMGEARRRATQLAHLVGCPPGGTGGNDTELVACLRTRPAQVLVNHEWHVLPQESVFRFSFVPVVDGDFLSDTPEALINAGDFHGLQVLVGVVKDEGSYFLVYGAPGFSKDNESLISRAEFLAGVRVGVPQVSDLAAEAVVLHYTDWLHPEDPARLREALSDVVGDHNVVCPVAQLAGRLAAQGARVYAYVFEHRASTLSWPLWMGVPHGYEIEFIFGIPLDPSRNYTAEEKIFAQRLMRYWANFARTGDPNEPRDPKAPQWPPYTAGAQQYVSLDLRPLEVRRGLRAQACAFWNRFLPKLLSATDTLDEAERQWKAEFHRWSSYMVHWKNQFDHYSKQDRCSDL
Structure (SMILES),"activity change, negative = inhibition",Potency
CCN(CC)CC(=O)Oc1ccc(NC(C)=O)cc1,-0.945% [at 53 µM],–
CC(C)(C)OC(=O)c1cccc(N)c1,-3.81%,–
Cc1c(C)c2c(c(C)c1OC(=O)c1cccnc1)CC[C@@](C)(CCC[C@H](C)CCC[C@H](C)CCCC(C)C)O2,0.0073% [at 53 µM],–
O=C1C=CC(=O)N1c1ccccc1,-14.6%,–
O=C1OC(=O)c2cccc3cccc1c23,0.541%,–
O=S(O)O,-0.777% [at 23.6 µM],–
CN(C)c1ccc(C(=C2C=CC(=[N+](C)C)C=C2)c2ccc(N(C)C)cc2)cc1,–,25.1 µM (active) and 35.6 µM (active) and 30.9 µM (active)
CCCC(CC)c1ccccc1 (stereo not given),0.258%,–
Cc1oc(-c2ccccc2)nc1CCOc1cccc2c1ccn2CCC(=O)O,-0.578%,–
CC(C)CC(=O)CC(C)C,–,inactive
Nc1cc(Cl)c([N+](=O)[O-])cc1O,15%,–
O=C(O)CCCCCCC(=O)O,0.411%,–
CC(=O)Nc1ccc(C)cc1C,-0.258%,–
CCc1cccc2c(CCO)c[nH]c12,0.945% [at 53 µM],–
OCC(O)CS (stereo not given),–,inactive
O=C(O)c1ccccc1,–,inactive
N#CCCN(CCO)CCO,4%,–
NC(=O)NS(=O)(=O)c1ccc(N)cc1,0.277% [at 53 µM],–
COc1c(Cl)c(Cl)c(Cl)c(Cl)c1Cl,–,inactive
NC(=O)NC1NC(=O)NC1=O (stereo not given),–,inactive

Structure (SMILES),"activity change, negative = inhibition",Potency
Cc1cc(C)cc(N)c1,0.818%,–
CC(=O)Nc1c(I)c(NC(C)=O)c(I)c(C(=O)O)c1I,–,inactive
c1ccc2cc3ccccc3cc2c1,–,inactive
Nc1ncnc(Nc2ccccc2)n1,0.554% [at 53 µM],–
Cc1cccnc1,–,inactive
CC(C)(C)NC(N)=O,-0.634%,–
C[N+](C)(C)CCOC(=O)CCC(=O)OCC[N+](C)(C)C,-0.505% [at 53 µM],–
CCCCC/C(C=O)=C\c1ccccc1,–,inactive
C=C(C)C(=O)OCC1CCCO1 (stereo not given),3.16%,–
CCCCOCCOCCOCCOCCO,0.516%,–
C/C(CC(C)C)=N\O,-1.18%,–
CC(C)(O)C(=O)c1ccccc1,1.03%,–
CC/C=C\CCOC(C)OCC (stereo not given),-0.344% [at 53 µM],–
CCCCCC(=O)OCC,0.162%,–
CNC(=S)NN,2.84%,–
CN1C(C)(C)CC(O)CC1(C)C,-0.641%,–
C=CCc1ccc(O)c(OC)c1,–,inactive
CCCCCCCCCOCC1CO1 (stereo not given),0.545%,–
CO[C@H]1C=CO[C@@]2(C)Oc3c(C)c(O)c4c(O)c(c(/C=N/N5CCN(C)CC5)c(O)c4c3C2=O)NC(=O)/C(C)=C\C=C[C@H](C)[C@H](O)[C@@H](C)[C@@H](O)[C@@H](C)[C@H](OC(C)=O)[C@@H]1C,–,inactive
C/C(=N\O)c1ccc(OCC(=O)N2CCCCC2)cc1,-0.305% [at 53 µM],–

# Target: Acetylcholinesterase (Homo sapiens) (UniProt P22303)
# Assay: Acetylcholinesterase (AChE) small molecule antagonists: fluorescence cell-based qHTS assay (AID 1347398); also: nearly all actives have a fitted effect of over 50% in size
# Conditions: SH-SY5Y cells; Potency: AChE activity; outcome: AChE activity; series mostly up to 115 µM; activity change, negative = inhibition: at the top concentration
# Summary of the method: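 Cellular AChE activity read as thiocholine from acetylthiocholine hydrolysis, detected by Thiolite Green fluorescence at 490/520 nm after 40 min at room temperature. Compounds were pre-incubated 30 min at 37 C on adherent SH-SY5Y cells.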
Structure (SMILES),"activity change, negative = inhibition",Potency
CCN(CC)CC(=O)Oc1ccc(NC(C)=O)cc1,10.8% [at 53.7 µM],–
CC(C)(C)OC(=O)c1cccc(N)c1,-15.3%,–
Cc1c(C)c2c(c(C)c1OC(=O)c1cccnc1)CC[C@@](C)(CCC[C@H](C)CCC[C@H](C)CCCC(C)C)O2,6.17% [at 53.7 µM],–
O=C1C=CC(=O)N1c1ccccc1,–,35.6 µM (active)
O=C1OC(=O)c2cccc3cccc1c23,-1.6%,–
O=S(O)O,0.464% [at 23.8 µM],–
CN(C)c1ccc(C(=C2C=CC(=[N+](C)C)C=C2)c2ccc(N(C)C)cc2)cc1,–,19.9 µM (active) and 44.8 µM (active) and 15.5 µM (active)
CCCC(CC)c1ccccc1 (stereo not given),-0.769%,–
Cc1oc(-c2ccccc2)nc1CCOc1cccc2c1ccn2CCC(=O)O,-3.67%,–
CC(C)CC(=O)CC(C)C,–,inactive
Nc1cc(Cl)c([N+](=O)[O-])cc1O,-3.69%,–
O=C(O)CCCCCCC(=O)O,0.76%,–
CC(=O)Nc1ccc(C)cc1C,-0.15%,–
CCc1cccc2c(CCO)c[nH]c12,5.11% [at 53.7 µM],–
OCC(O)CS (stereo not given),–,inactive
O=C(O)c1ccccc1,–,inactive
N#CCCN(CCO)CCO,1.35%,–
NC(=O)NS(=O)(=O)c1ccc(N)cc1,3.18% [at 53.7 µM],–
COc1c(Cl)c(Cl)c(Cl)c(Cl)c1Cl,–,inactive
NC(=O)NC1NC(=O)NC1=O (stereo not given),–,inactive

Structure (SMILES),"activity change, negative = inhibition",Potency
Cc1cc(C)cc(N)c1,-9.88%,–
CC(=O)Nc1c(I)c(NC(C)=O)c(I)c(C(=O)O)c1I,–,inactive
c1ccc2cc3ccccc3cc2c1,–,inactive
Nc1ncnc(Nc2ccccc2)n1,5.7% [at 53.7 µM],–
Cc1cccnc1,–,inactive
CC(C)(C)NC(N)=O,2.75%,–
C[N+](C)(C)CCOC(=O)CCC(=O)OCC[N+](C)(C)C,-8.22% [at 53.7 µM],–
CCCCC/C(C=O)=C\c1ccccc1,–,inactive
C=C(C)C(=O)OCC1CCCO1 (stereo not given),5.14%,–
CCCCOCCOCCOCCOCCO,2.47%,–
C/C(CC(C)C)=N\O,1.81%,–
CC(C)(O)C(=O)c1ccccc1,-1.54%,–
CC/C=C\CCOC(C)OCC (stereo not given),-0.841% [at 53.7 µM],–
CCCCCC(=O)OCC,4.06%,–
CNC(=S)NN,-2.16%,–
CN1C(C)(C)CC(O)CC1(C)C,2.31%,–
C=CCc1ccc(O)c(OC)c1,–,inactive
CCCCCCCCCOCC1CO1 (stereo not given),-2.49%,–
CO[C@H]1C=CO[C@@]2(C)Oc3c(C)c(O)c4c(O)c(c(/C=N/N5CCN(C)CC5)c(O)c4c3C2=O)NC(=O)/C(C)=C\C=C[C@H](C)[C@H](O)[C@@H](C)[C@@H](O)[C@@H](C)[C@H](OC(C)=O)[C@@H]1C,–,inactive
C/C(=N\O)c1ccc(OCC(=O)N2CCCCC2)cc1,7.51% [at 53.7 µM],–
